From PubChem BioAssay (Tox21)
“And” between values parts separate entries of the source, which are not always exact repeats. Identical values can stand only once. The source made the active and inactive calls. Unless noted, calls follow the shape of the dose curve; as a rule, active = well fitted curve in the direction sought with a large enough effect in the repeat runs; inconclusive = weak or mixed curves; inactive = no such curve, though single readings can be large; an effect the other way counts as inactive or inconclusive.

Tests used:
[1] = qHTS assay for small molecules that induce genotoxicity in human embryonic kidney cells expressing luciferase-tagged ATAD5 (AID 651632); also: nearly all actives have a fitted effect of over 15% in size; also: potency is read from the fitted curve at half-maximal effect
Summary of the method: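 DMSO vehicle served as the control. HEK293T reporter cells, 16 hr at 37C, then 30 min Amplite at room temperature; ATAD5 induction is measured as luciferase activity.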

[2] = qHTS assay for small molecule agonists of the p53 signaling pathway - cell viability (AID 651633; calls by dose curve; also: nearly all actives have a fitted effect of over 30% in size; also: potency is read from the fitted curve at half-maximal effect)
Summary of the method: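 p53RE-bla cells were treated with compound for 16 hours at 37 C. Cytotoxicity was then measured as CellTiter-Glo luminescence after 30 min at room temperature.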

[3] = qHTS assay for small molecules that induce genotoxicity in human embryonic kidney cells expressing luciferase-tagged ATAD5 - cell viability (AID 651634; calls by dose curve; also: nearly all actives have a fitted effect of over 25% in size; also: potency is read from the fitted curve at half-maximal effect)
Summary of the method: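 Here HEK293T cells with the ATAD5 luciferase reporter are incubated with test compounds for 15.5 hr, and cytotoxicity is then gauged by measuring protease activity in live cells using fluorescence.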

[4] = qHTS assay for small molecule disruptors of the mitochondrial membrane potential - cell viability (AID 720634; calls by dose curve; also: nearly all actives have a fitted effect of over 20% in size; also: potency is read from the fitted curve at half-maximal effect)
Summary of the method: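 Viability of HepG2 cells is scored from ATP content by luminescence; cells are exposed to compound for 1 hr at 37 C and 5% CO2, then dosed with m-MPI dye before the CellTiter-Glo reagent.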

[5] = qHTS assay for small molecule disruptors of the mitochondrial membrane potential (AID 720635); also: potency is read from the fitted curve at half-maximal effect
Summary of the method: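 HepG2 cells exposed to compound 1 hr at 37C, then Mito-MPS dye 30 min. Ratio read of aggregate (540/590 nm) versus monomer (490/535 nm) fluorescence.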

[6] = qHTS assay to test for compound auto fluorescence at 535 nm (green) in HepG2 cells (AID 720675); also: potency is read from the fitted curve at half-maximal effect
[7] = qHTS assay to test for compound auto fluorescence at 460 nm (blue) in HEK293 cells (AID 720678); also: % is scaled to controls: 0 for no effect and ±100 for the full control effect
Summary of the method: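 Auto fluorescence in the blue band was quantified as triamterene equivalency. HEK293 cells were seeded at 2,000/well, dosed after a 4-5 hr attachment, and kept overnight at 37C before the 405/460 nm reading.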

[8] = qHTS assay to test for compound auto fluorescence at 590 nm (red) in HEK293 cells (AID 720679); also: % is scaled to controls: 0 for no effect and ±100 for the full control effect
Summary of the method: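 Autofluorescence equivalency to Rose Bengal sodium, 540/590nm, in HEK293 cells exposed overnight to 23 nL compound per well.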

[9] = qHTS assay to test for compound auto fluorescence at 535 nm (green) in HEK293 cells (AID 720680); also: % is scaled to controls: 0 for no effect and ±100 for the full control effect
[10] = qHTS assay to test for compound auto fluorescence at 460 nm (blue) in HEK293 cell free culture (AID 720681); also: % is scaled to controls: 0 for no effect and ±100 for the full control effect
Summary of the method: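 Compounds were added to cell-free DMEM with 10% FBS and fluorescence read directly. The blue channel used 405 nm excitation and 460 nm emission, with triamterene as the reference fluorophore.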

[11] = qHTS assay to test for compound auto fluorescence at 535 nm (green) in HEK293 cell free culture (AID 720682); also: % is scaled to controls: 0 for no effect and ±100 for the full control effect
Summary of the method: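 Measurement is a direct plate read of green fluorescence (485 nm in, 535 nm out) after compound addition to serum-supplemented DMEM lacking cells, with fluorescein used to express intensities.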

[12] = qHTS assay to test for compound auto fluorescence at 590 nm (red) in HEK293 cell free culture (AID 720683); also: % is scaled to controls: 0 for no effect and ±100 for the full control effect
Summary of the method: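 Cell-free wells of DMEM with 10% FBS received compound, and intrinsic fluorescence was read at excitation/emission 540/590 nm. Values expressed as equivalence to Rose Bengal sodium.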

[13] = qHTS assay to test for compound auto fluorescence at 590 nm (red) in HepG2 cell free culture (AID 720684); also: % is scaled to controls: 0 for no effect and ±100 for the full control effect
Summary of the method: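 Rose Bengal sodium served as the reference for red signal. Test compounds were dispensed into serum-containing MEM (10% FBS) without cells, and plates were read at 540/590 nm.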

[14] = qHTS assay to test for compound auto fluorescence at 460 nm (blue) in HepG2 cell free culture (AID 720685); also: % is scaled to controls: 0 for no effect and ±100 for the full control effect
Summary of the method: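 Cell-free plates of MEM plus 10% FBS received 23 nL compound or DMSO vehicle; blue-channel (405/460 nm) intensity scored against triamterene as reference fluorophore.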

[15] = qHTS assay to test for compound auto fluorescence at 535 nm (green) in HepG2 cell free culture (AID 720686); also: potency is read from the fitted curve at half-maximal effect
[16] = qHTS assay to test for compound auto fluorescence at 460 nm (blue) in HepG2 cells (AID 720687); also: % is scaled to controls: 0 for no effect and ±100 for the full control effect
Summary of the method: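 HepG2 cells in MEM with 10% FBS, attached overnight at 37 C, were exposed to compound or DMSO for 1 hr at 37 C, 5% CO2. Blue fluorescence was read at 405/460 nm, with triamterene as reference fluorophore.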

[17] = biological target: Glucocorticoid receptor (Homo sapiens) (UniProt P04150); assay: qHTS assay to identify small molecule agonists of the glucocorticoid receptor (GR) signaling pathway (AID 720691; active = well fitted activation curve with a large enough effect in the signal ratio in the repeat runs, not every such curve was filed as active; inconclusive = weak or mixed curves, or effect the other way; inactive = no such curve, though single readings can be large or run the other way; the % refers to the signal ratio; also: % is scaled to controls: 0 for no effect and ±100 for the full control effect); settings: GR-bla HeLa, beta-lactamase reporter ratio, 18 h; activation: at 62.4 µM (top of the series)
Summary of the method: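 Compounds in DMSO, alongside positive controls, were added to GR-bla HeLa reporter cells and incubated 18 h at 37 C; GRE-driven beta-lactamase was detected by fluorescence after 2 h with FRET substrate at room temperature.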

[18] = qHTS assay to test for compound auto fluorescence at 590 nm (red) in HepG2 cells (AID 720674); also: % is scaled to controls: 0 for no effect and ±100 for the full control effect
Summary of the method: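 Fluorescence at 590 nm emission following 540 nm excitation was recorded from HepG2 wells one hour after compound transfer, with DMSO-only wells as vehicle and Rose Bengal sodium equivalency as the scale.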

[19] = biological target: Glucocorticoid receptor (Homo sapiens) (UniProt P04150); assay: qHTS assay to identify small molecule antagonists of the glucocorticoid receptor (GR) signaling pathway (AID 720692; active = well fitted inhibition curve with a large enough effect in the signal ratio in the repeat runs, not every such curve was filed as active; inconclusive = weak or mixed curves, or effect the other way; inactive = no such curve, though single readings can be large or run the other way; the % refers to the signal ratio; also: potency is read from the fitted curve at half-maximal effect)
Summary of the method: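 In a 1536-well cell format, compounds were added 4 h after seeding GR-bla HeLa cells, together with dexamethasone at 5 nM final; reporter activity was measured by FRET-substrate fluorescence following 18 h at 37 C.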

[20] = qHTS assay for small molecule agonists of the p53 signaling pathway (AID 651631; calls by dose curve; also: potency is read from the fitted curve at half-maximal effect; nearly all actives have a fitted effect of over 15% in size)
Summary of the method: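 Quantitative high-throughput format: 4,000 p53RE-bla HCT-116 cells/well, 5 h pre-incubation, 16 h compound exposure at 37 °C, 2 h room-temperature substrate step, fluorescence intensity measured.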
Tags tell the direction and shape of the fitted curve or compound fluorescence and quenching.

Glucocorticoid receptor (Homo sapiens), sequence (P04150 whole entry, looked up): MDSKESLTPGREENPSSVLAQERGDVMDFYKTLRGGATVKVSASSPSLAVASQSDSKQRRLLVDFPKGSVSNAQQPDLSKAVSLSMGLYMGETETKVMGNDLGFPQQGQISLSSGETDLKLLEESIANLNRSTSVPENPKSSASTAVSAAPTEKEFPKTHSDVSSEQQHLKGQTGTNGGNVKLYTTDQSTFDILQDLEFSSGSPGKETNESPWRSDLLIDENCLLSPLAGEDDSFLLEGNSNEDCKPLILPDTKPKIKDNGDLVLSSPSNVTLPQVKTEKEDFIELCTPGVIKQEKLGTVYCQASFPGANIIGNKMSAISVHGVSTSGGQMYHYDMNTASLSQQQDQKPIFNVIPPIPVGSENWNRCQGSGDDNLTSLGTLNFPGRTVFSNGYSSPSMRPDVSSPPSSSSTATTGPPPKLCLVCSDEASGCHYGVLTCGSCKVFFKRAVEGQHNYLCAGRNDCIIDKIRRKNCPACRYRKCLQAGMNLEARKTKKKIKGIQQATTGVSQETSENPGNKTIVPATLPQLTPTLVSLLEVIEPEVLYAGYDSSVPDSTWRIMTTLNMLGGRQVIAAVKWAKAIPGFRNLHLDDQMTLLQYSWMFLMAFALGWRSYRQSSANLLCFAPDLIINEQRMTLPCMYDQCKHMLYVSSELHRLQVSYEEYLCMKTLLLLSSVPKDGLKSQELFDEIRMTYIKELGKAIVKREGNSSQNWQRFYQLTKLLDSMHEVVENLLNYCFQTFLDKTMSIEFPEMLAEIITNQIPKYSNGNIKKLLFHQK

COP(=S)(NC(C)C)Oc1ccc(C)cc1[N+](=O)[O-] (stereo not drawn)
inactive: Potency [1] | Potency [2] | Potency [3] | Potency [4] | Potency [6] | Potency [7] | outcome [8] | outcome [9] | Potency [10] | outcome [11] | outcome [12] | outcome [13] | Potency [14] | Potency [15] | Potency [16] | Potency [17]
active: Potency [5] 24.3 µM

O=[N+]([O-])c1cc(C(F)(F)F)c(Cl)c([N+](=O)[O-])c1Nc1ncc(C(F)(F)F)cc1Cl
inactive: Potency [1] | outcome [18] | Potency [6] | Potency [7] | outcome [8] | outcome [9] | Potency [10] | outcome [11] | outcome [12] | outcome [13] | Potency [14] | Potency [15] | Potency [16]
active: Potency [2] 27.3 µM | Potency [3] 30.6 µM | Potency [4] 0.172 µM | Potency [5] 0.243 µM

ClC1=C(Cl)[C@]2(Cl)[C@H]3[C@H]([C@@H]4C=C[C@H]3C4)[C@@]1(Cl)C2(Cl)Cl
inactive: Potency [1] | Potency [3] | Potency [4] | Potency [6] | Potency [7] | outcome [8] | outcome [9] | Potency [10] | outcome [11] | outcome [12] | outcome [13] | Potency [14] | Potency [15] | Potency [16]
active: Potency [2] 30.6 µM and 61.1 µM | Potency [5] 30.6 µM and 17.2 µM

COc1ccc2[nH]cc(CCN(C(C)C)C(C)C)c2c1
inactive: Potency [1] | Potency [2] | Potency [3] | Potency [4] | Potency [5] | Potency [6] | Potency [7] | outcome [9] | Potency [10] | outcome [11] | outcome [12] | outcome [13] | Potency [14] | Potency [15] | Potency [16] | Potency [17]

O=C(O)CCCCCCNC1c2ccccc2CCc2ccccc21
inactive: Potency [1] | Potency [2] | Potency [3] | Potency [4] | Potency [5] | outcome [18] | Potency [6] | Potency [7] | outcome [8] | outcome [9] | Potency [10] | outcome [11] | outcome [12] | outcome [13] | Potency [14] | Potency [15] | Potency [16] | Potency [17] | Potency [19]

Fc1ccc(C(OCCN2CCN(CCCc3ccccc3)CC2)c2ccc(F)cc2)cc1
inactive: Potency [1] | Potency [4] | outcome [18] | Potency [6] | Potency [7] | outcome [8] | outcome [9] | Potency [10] | outcome [11] | outcome [12] | outcome [13] | Potency [14] | Potency [15] | Potency [16]
active: Potency [2] 26.6 µM | Potency [3] 29.8 µM

CCC[CH2][Sn]([CH2]CCC)([CH2]CCC)[O][Sn]([CH2]CCC)([CH2]CCC)[CH2]CCC
active: Potency [2] 0.533 µM | Potency [3] 0.377 µM | Potency [4] 1.68 µM | Potency [5] 0.0752 µM
inactive: activation [1] -11.2% [at 8.08 µM] | fluorescence, relative to Rose Bengal [18] -0.33% [at 3.72 µM] | fluorescence, % of fluorescein control [6] -0.0029% [at 3.72 µM] | fluorescence, % of triamterene [7] -0.1% [at 3.72 µM] | fluorescence, % of fluorescent control [8] -0.182% [at 3.72 µM] | fluorescence, % of fluorescein [9] 0.0128% [at 3.72 µM] | fluorescence, % of fluorescent control [10] -0.0236% [at 3.72 µM] | activity change [11] 0.0175% [at 3.72 µM] | fluorescence, % of fluorescent control [12] 0.113% [at 3.72 µM] | fluorescence, % of Rose Bengal [13] 0.0071% [at 3.72 µM] | fluorescence, % of fluorescent control [14] -0.0005% [at 3.72 µM] | fluorescence, % of fluorescein control [15] -0.0002% [at 3.72 µM] | fluorescence, % of fluorescent control [16] 0.0007% [at 3.72 µM]

Cc1ccc(C)c2ccccc12
inactive: Potency [1] | Potency [2] | Potency [3] | Potency [4] | Potency [5] | outcome [18] | Potency [6] | Potency [7] | outcome [8] | outcome [9] | Potency [10] | outcome [11] | outcome [12] | outcome [13] | Potency [14] | Potency [15] | Potency [16]

Nc1nc(N)c(N)c(N)n1
active: Potency [5] 8.68 µM | Potency [6] 31.6 µM | Potency [15] 28.2 µM [fluorescent]
inactive: Potency [1] | Potency [2] | Potency [3] | Potency [4] | outcome [18] | outcome [12] | outcome [13]

N#Cc1c[nH]cc1-c1cccc2c1OC(F)(F)O2
active: Potency [20] 8.63 µM | Potency [4] 5.45 µM | Potency [5] 2.17 µM | Potency [19] 9.77 µM
inactive: Potency [3] | Potency [6] | Potency [7] | outcome [8] | outcome [9] | Potency [10] | outcome [11] | outcome [12] | outcome [13] | Potency [14] | Potency [15] | Potency [16]

CCCCCCC[CH2][Sn]([Cl])([Cl])[CH2]CCCCCCC
active: Potency [2] 15.3 µM | Potency [5] 48.5 µM
inactive: Potency [1] | Potency [3] | Potency [4] | outcome [18] | Potency [6] | Potency [7] | outcome [8] | outcome [9] | Potency [10] | outcome [11] | outcome [12] | outcome [13] | Potency [14] | Potency [15] | Potency [16]

CN(C)C(=S)SSC(=S)N(C)C
active: Potency [1] 19.1 µM | Potency [2] 29.8 µM and 26.9 µM and 27.3 µM | Potency [3] 6.68 µM and 26.9 µM | Potency [5] 335 nM and 30.2 µM and 54.5 nM | activation [17] -15.4% [inconclusive] and -4.77% [inconclusive]
inactive: Potency [4] | outcome [18] | Potency [6] | Potency [7] | outcome [8] | outcome [9] | Potency [10] | outcome [12] | outcome [13] | Potency [14] | Potency [15] | Potency [16]

C=CC(=O)[O][Sn]([CH2]CCC)([CH2]CCC)[CH2]CCC
inactive: Potency [1] | outcome [18] | Potency [6] | Potency [7] | outcome [9] | Potency [10] | outcome [11] | outcome [12] | outcome [13] | Potency [14] | Potency [15] | Potency [16]
active: Potency [2] 0.864 µM | Potency [3] 1.09 µM | Potency [4] 1.93 µM | Potency [5] 0.0863 µM

O=S(=O)(O)F
inactive: Potency [1] | Potency [2] | Potency [3] | Potency [4] | Potency [5] | outcome [18] | Potency [6] | Potency [7] | outcome [8] | outcome [9] | Potency [10] | outcome [11] | outcome [12] | outcome [13] | Potency [14] | Potency [15] | Potency [16]

CCCN
inactive: Potency [1] | Potency [2] | Potency [3] | Potency [4] | Potency [5] | Potency [6] | Potency [7] | outcome [8] | outcome [9] | Potency [10] | outcome [11] | outcome [12] | outcome [13] | Potency [14] | Potency [15] | Potency [16]

COc1cnc(OC)n2nc(NS(=O)(=O)c3c(OCC(F)F)cccc3C(F)(F)F)nc12
inactive: Potency [1] | Potency [2] | Potency [3] | Potency [4] | Potency [5] | outcome [18] | Potency [6] | outcome [8] | outcome [9] | Potency [10] | outcome [11] | outcome [12] | outcome [13] | Potency [14] | Potency [15] | Potency [16] | Potency [17] | Potency [19]

Brc1ccc(Oc2ccc(Br)cc2Br)c(Br)c1
active: Potency [5] 17.2 µM
inactive: Potency [1] | Potency [2] | Potency [3] | Potency [4] | outcome [18] | Potency [6] | Potency [7] | outcome [9] | Potency [10] | outcome [11] | outcome [12] | outcome [13] | Potency [14] | Potency [15] | Potency [16]
